A selection: hits, their analogues and other compounds. The true share with any hit is near 19%.
uPA surface inh: blocks generation of uPA at the cell surface | cell surface uPA generation assay, qHTS | Potency, µM (titrated, usually from 38.3 µM), usual class: inhibitors | 0.31% of 330,000 active | AID 540303; active = well fitted inhibition curve with a large enough effect; inconclusive = small, poorly fitted or top-dose-only effect; inactive = no such curve, though single readings can be large or run the other way; tested in mouse RAW 264.7 cells; note: nearly all actives have a fitted effect of over 55% in size
HT1080NT lethal: kills 2HG-producing HT-1080-NT fibrosarcoma cells; 1.6% of 360,000 active; Potency, µM (highest dose often 46.1 µM), hits mostly cytotoxic; HT-1080-NT fibrosarcoma viability, CellTiter-Glo ATP luminescence, 48 h;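 note: NT is the 2HG producing partner of a matched IDH1 knockdown line; nearly all actives have a fitted effect of over 55% in size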
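HT-1080-NT fibrosarcoma cells (2HG-overproducing), 750 cells/well in RPMI with 5% FBS, dosed after 2 h and incubated 48 h at 37C. CellTiter-Glo luminescence normalized to DMSO and no-cell wells; concentration-response curves fitted and classed.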
DT40 TDP1 CPT: DT40-hTDP1 cell growth loss with CPT | 12% of 420,000 active | Potency, µM (highest dose often 46.2 µM), usual class: inhibitors | chicken DT40 Tdp1-/-;hTDP1 cells + 20 nM CPT, ATP luminescence, 48 h | AID 686979; note: nearly all actives have a fitted effect of over 55% in size
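Chicken DT40 Tdp1-/- cells stably complemented with human TDP1 were seeded at 400 cells/well in medium containing 20 nM camptothecin, exposed to pin-transferred compounds, and grown at 37 °C for at least 48 hr. Viability was read as ATP luminescence.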
HT1080 IDH1KD tx: kills HT-1080 cells with IDH1 knockdown; HT-1080 IDH1 knockdown viability, ATP luminescence, 48 h; Potency, µM (top dose mostly 46.1 µM), actives largely listed as cytotoxic; 2% of 360,000 active; AID 686971
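Viability of IDH1-knockdown HT-1080 fibrosarcoma cells was assessed by CellTiter-Glo after 48 h at 37 °C with titrated compound; concentration-effect curves were classified by fit quality and response size.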
DT40 TDP1 no CPT: qHTS for Inhibitors of human tyrosyl-DNA phosphodiesterase 1 (TDP1): qHTS in cells in absence of CPT; DT40 Tdp1-/- hTDP1 cells, no CPT, ATP luminescence, 48 h; Potency, µM (top dose mostly 46.2 µM), usual class: inhibitors; 15% of 420,000 active; AID 686978, 2013; note: nearly all actives have a fitted effect of over 55% in size
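Cells were dispensed at 400 per well, compounds added by pin tool, plates incubated ≥48 hr at 37 °C, then CellTiter-Glo added for 30 min at room temperature before luminescence reading. Line: DT40 Tdp1-/- complemented with hTDP1; camptothecin omitted.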
IL1B secr inh: inhibitors of inflammasome signaling (IL-1 beta secretion); activity change, % at 57.5 µM; THP-1 LPS/ATP IL-1B secretion, AlphaLISA, 16 h; stronger effect = lower value; 4.7% of 360,000 active; AID 743279; in the data active = activity change below about -50%; inconclusive = mostly about -30% to -49%
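THP-1 cells pretreated 1 hr with compounds (up to 57.5 uM final), then stimulated with LPS (250 ng/mL final) plus ATP (1.25 mM final); secreted IL-1B measured by AlphaLISA after 16 hr, decreased signal indicating inhibition.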
Large screens that a line does not name were inactive. Unless noted, calls come from the whole dose curve; as a rule, active = well fitted curve in the direction sought with a large enough effect; inconclusive = small, poorly fitted or top-dose-only effect, or another doubt; inactive = no such curve, though single readings can be large; an effect the other way counts as inactive or inconclusive.

Oc1cccc(Nc2ncnc3c2oc2ccccc23)c1	DT40 TDP1 CPT 12µM, HT1080 IDH1KD tx inconclusive, DT40 TDP1 no CPT inconclusive, IL1B secr inh inconclusive
Cc1c(C(=O)N2CCC(C(N)=O)CC2)oc2ccc(Br)cc12	none
Oc1ccc2ccccc2c1/C=N/Nc1ccccc1	none
CCCCOc1ccc(-c2nnc(-c3ccncc3)o2)cc1	DT40 TDP1 CPT inconclusive, DT40 TDP1 no CPT 20.6µM
CN1CCN(C(=O)Nc2ccc([N+](=O)[O-])cc2)CC1	none
Cc1csc(CNC(=O)C2CCC(=O)N(CCc3cccc(F)c3)C2)n1 (configuration not stated)	none
COc1ccc(C(=O)NCc2nc(-c3ccccc3NC(=O)c3cc(C)oc3C)oc2C)cc1F	none (no result: uPA surface inh, HT1080NT lethal, HT1080 IDH1KD tx, IL1B secr inh)
O[C@@H]1CN(Cc2ccc(-n3cccn3)cc2)CC[C@H]1N1CCN(c2ccccc2F)CC1	uPA surface inh inconclusive, HT1080NT lethal inconclusive, DT40 TDP1 CPT 13µM, DT40 TDP1 no CPT 3.7µM, IL1B secr inh -62
c1ccc2c(c1)oc1c(Nc3ccc4c(c3)OCO4)ncnc12	HT1080NT lethal inconclusive, HT1080 IDH1KD tx inconclusive
COc1cccc(-n2nc(-c3ccnn3-c3cccc(Cl)c3)c(=O)n(C)c2=O)c1	DT40 TDP1 CPT 23.1µM, DT40 TDP1 no CPT 16.4µM, IL1B secr inh inconclusive
Cc1ccc(Cc2c(-c3cccc(Cl)c3)nc3c(C)cc(Br)cn23)cc1	DT40 TDP1 CPT 15µM, DT40 TDP1 no CPT 21µM (no result: uPA surface inh)
COc1cc(C2C(C#N)=C(N)N(c3sc4c(c3C#N)CCCC4)C3=C2C(=O)CC(C)(C)C3)cc(OC)c1OC (configuration not stated)	DT40 TDP1 CPT 20.6µM, HT1080 IDH1KD tx inconclusive, DT40 TDP1 no CPT 16.4µM
COc1cc(C(=O)N=c2sc3c(C)ccc(OC)c3n2C)cc(OC)c1OC	DT40 TDP1 CPT 15µM, DT40 TDP1 no CPT 5.2µM
Cc1cc2ccccn2c1C(=O)c1ccc(Cl)c([N+](=O)[O-])c1	DT40 TDP1 CPT 21µM, DT40 TDP1 no CPT inconclusive, IL1B secr inh -75
COc1cccc(-c2cccc(NC(=O)C3CCN(Cc4ccc(CO)o4)CC3)c2)c1	none
Cc1ccc2nc(Nc3ccccc3)c(C=O)c(=O)n2c1	none
CCn1c(=O)cc(OCC(=O)N2CCN(c3cccc(C)c3C)CC2)c2ccccc21	DT40 TDP1 CPT 9.2µM, DT40 TDP1 no CPT 7.3µM (no result: uPA surface inh, HT1080NT lethal, HT1080 IDH1KD tx, IL1B secr inh)
CC1CCN(C2CC(=O)N(c3ccccc3)C2=O)CC1 (configuration not stated)	DT40 TDP1 CPT 21µM
CCOc1cccc2cc(-c3nc4sc5c(c4c(=O)[nH]3)CCC(C(C)(C)C)C5)c(=O)oc12 (configuration not stated)	none (no result: uPA surface inh, HT1080NT lethal, HT1080 IDH1KD tx, IL1B secr inh)
O=C(NCc1ccccc1)c1onc(CS(=O)(=O)c2ccc(Cl)cc2)c1C(=O)NCc1ccccc1	none
C=CCn1c(SCC(=O)c2cccs2)nnc1-c1cccc(OC)c1	HT1080NT lethal inconclusive
O=C(O)/C=C\C(=O)Nc1ccccc1C#Cc1ccc(Br)cc1	HT1080NT lethal inconclusive, DT40 TDP1 CPT inconclusive, HT1080 IDH1KD tx inconclusive, DT40 TDP1 no CPT inconclusive, IL1B secr inh -98 (no result: uPA surface inh)
COc1cccc(NC(=O)n2ncc3c(C)cccc32)c1	uPA surface inh inconclusive, HT1080NT lethal inconclusive, DT40 TDP1 CPT inconclusive, HT1080 IDH1KD tx inconclusive, DT40 TDP1 no CPT inconclusive
Fc1ccc(/C=N/NC(=S)Nc2ccc(Cl)cc2Cl)cc1	HT1080NT lethal inconclusive, DT40 TDP1 CPT 7.3µM, HT1080 IDH1KD tx inconclusive, DT40 TDP1 no CPT 5.2µM
CCOC(=O)C(C(=O)OCC)C1N=C(N)N=C2Oc3ccccc3N21 (configuration not stated)	HT1080NT lethal inconclusive, HT1080 IDH1KD tx 10µM
COc1ccc(Cc2c(C(C)(C)C)nc3c(C)cc(Br)cn23)c(C)c1	DT40 TDP1 CPT 18µM, DT40 TDP1 no CPT 23µM (no result: uPA surface inh)
CC1CCN(S(=O)(=O)c2ccc3c(c2)N(CC(=O)NCCN2C(C)CCCC2C)C(=O)CS3)CC1 (configuration not stated)	none
Cc1ccc2nc(Cl)c(/C=N/Nc3nc(C)cc(C)n3)c(=O)n2c1	uPA surface inh inconclusive, DT40 TDP1 CPT inconclusive, DT40 TDP1 no CPT inconclusive, IL1B secr inh -97
O=C(COc1ccc(Cl)cc1)c1ccc(O)cc1O	DT40 TDP1 no CPT inconclusive, IL1B secr inh -67
CCNC(=O)C1(C)CCCN1C(=O)c1cnc2ccccc2n1 (configuration not stated)	none (no result: uPA surface inh)
CCCNC(=S)N1CCC(Cc2ccccc2)CC1	DT40 TDP1 CPT inconclusive, DT40 TDP1 no CPT inconclusive, IL1B secr inh inconclusive
CCOC(=O)c1sc(NC(=O)c2cccc(S(=O)(=O)N(CC)CC)c2)cc1C	HT1080NT lethal inconclusive, DT40 TDP1 CPT 2.6µM, HT1080 IDH1KD tx inconclusive, DT40 TDP1 no CPT 4.6µM (no result: uPA surface inh)
CC(=O)Cn1nnc2sc3c(c2c1=O)CCC(C(C)(C)C)C3 (configuration not stated)	DT40 TDP1 CPT inconclusive, DT40 TDP1 no CPT inconclusive, IL1B secr inh inconclusive
CCc1ccccc1NC(=O)C1CCCN(S(=O)(=O)c2ccc3c(c2)CC(C)N3C(C)=O)C1 (configuration not stated)	DT40 TDP1 no CPT inconclusive
COCCn1nnnc1C(c1ccc(OC)c(OC)c1)N1CCN(C(=O)c2ccco2)CC1 (configuration not stated)	none
COc1ccc(CN2CCCC(c3nc(-c4ccncc4)ncc3-c3ccccc3)C2)cc1OC (configuration not stated)	none (no result: uPA surface inh, HT1080NT lethal, HT1080 IDH1KD tx, IL1B secr inh)
Cn1nc(C(=O)N2CCN(c3ccccc3)CC2)c2c1-c1ccccc1S(=O)(=O)C2	DT40 TDP1 CPT inconclusive, DT40 TDP1 no CPT inconclusive, IL1B secr inh inconclusive
COc1ccccc1/C=C/c1nc2ccccc2n1C(C)C	DT40 TDP1 CPT 18µM, DT40 TDP1 no CPT 21µM (no result: uPA surface inh, HT1080NT lethal, HT1080 IDH1KD tx, IL1B secr inh)

Bioassay records (PubChem BioAssay)
